From PubChem BioAssay AID602313 (National Center for Advancing Translational Sciences (NCATS), 2012)
Screen size: about 390,000 compounds; about 760 (0.19%) were called active. Roughly 3% stayed inconclusive and do not appear here. This excerpt belongs to a sample that is enriched for actives. Unmarked numbers belong to inactive results. Calls follow the shape of the dose curve; as a rule, active = well fitted inhibition curve with a large enough effect; inconclusive = small, poorly fitted or top-dose-only effect; inactive = flat fitted curve, though single readings scatter.

experiment: qHTS for Inhibitors of Vif-A3F Interactions: qHTS; conditions: HeLa A3F-eYFP + Vif (tagged APOBEC3F with the HIV-1 protein that degrades it), YFP fluorescence increase; series mostly up to 46.1 µM; activity, negative = active: at the top concentration; also: nearly all actives have a fitted effect of over 65% in size; as to activity, negative = active: % of control where 0% means no effect
From the text: The recent discovery and characterization of host restriction factors, which provide a potent defense to invading retroviruses, has provided new targets for antiviral drug development. APOBEC3G (A3G) and APOBEC3F (A3F) are potent cytidine deaminases that block HIV-1 replication; HIV-1 expresses the Vif protein, which counteracts A3G and A3F by binding to them and inducing their proteasomal degradation. The Vif-A3G and Vif-A3F interactions provide two potential targets for development of small molecules which can interfere with the ability of Vif to degrade A3G or A3F. […] To identify inhibitors that can interfere with Vif mediated degradation of A3G and A3F, we have developed Hela cell lines that stably express A3G or A3F tagged with eYFP at the C-terminal end (A3G-eYFP or A3F-eYFP, respectively) and Vif. In the absence of an inhibitor, Vif induces degradation of A3G-eYFP and A3F-eYFP, and the cells are not fluorescent. In the presence of an inhibitor, it is expected that Vif will be unable to degrade A3G-eYFP and/or A3F-eYFP, resulting in an increase in yellow fluorescence. In this assays Vif A3F was screened against the Molecular Library Small Molecule Repository (MLSMR). NIH Chemical Genomics Center [NCGC] NIH Molecular Libraries Probe Centers Network [MLPCN] MLPCN Grant: MH093245 Assay Submitter (PI): Vinay Pathak, National Cancer Institute
5 uL of 700 cells/well of A3F-YFP cells are dispensed into black, clear bottom plates. The plates are incubated overnight at 37 deg C. 23 nL of compounds are added by pintool. The plates are incubated overnight at 37 deg C and then read on the TTP Acumen (Ex 488/ Em 500-530).
Potency is read from the fitted curve at half-maximal effect.

Structure (SMILES)	Potency	activity, negative = active [%]
O=c1c2ccccc2nc(/C=C/c2ccco2)n1-c1ccccc1O		0.199
CCCn1c(C(=O)c2ccccc2OC)nc2ccccc21		3.65
COC(=O)C1=C(c2ccc(Cl)c(C(F)(F)F)c2)C[C@@H]2CC[C@H]1N2C(=O)NC(C)C		-0.754
COc1cc(Cn2c(N)c(C(=O)NCc3ccco3)c3nc4ccccc4nc32)cc(OC)c1OC		-27.3
CCC(C)(O)C(=O)OC1C(=O)OC2CC3C(C)=CC(=O)C(O)C3(C)C3C4(O)OCC23C1C(C)C4O (stereo not given)		4.47
COC(=O)C1=C(c2cc3ccccc3o2)C[C@@H]2CC[C@H]1N2C(=O)NC1CCCCC1		-0.572
O=C(N/N=C/c1c(O)n(Cc2ccccc2)c(=O)[nH]c1=O)c1ccccc1		-1.19
CCC(=NCc1ccco1)c1c(O)n(Cc2ccccc2)c(=O)[nH]c1=O		-1.46
CC(C)(C)c1ccc(OC(=O)N2CCCCC2)cc1		-16.2
Cn1cc(/C=C/c2nc3ccccc3c(=O)n2-c2ccccc2)c2ccccc21		-2.89
CNP1(NC)=Nc2nn(-c3ccccc3)c(N)c2C(c2ccccc2)=N1		10.7
CCOc1ccc(CNC(=O)c2cccc(Nc3nc4ccccc4n4nnnc34)c2)cc1OC	12.6 µM (active)	
CC(=CCOc1ccc2ccc(=O)oc2c1)C1=CC(=O)C(C)(C)O1		-1.31
C=C(C)C1(CCCC)C(=O)NC(=S)NC1=O		-4.34
O=c1c2ccccc2[nH]c(=S)n1-c1cccc(Cl)c1		-2.68
Cc1ccc2c(c1)=C/C(=C\c1c(O)[nH]c(=O)[nH]c1=O)C(=O)N=2		-6.73
CC/C(=N\NC(=O)c1ccccc1O)c1c(O)n(Cc2ccccc2)c(=O)[nH]c1=O	11.2 µM (active)	
COC(=O)C1=C(c2cc3ccccc3s2)C[C@@H]2CC[C@H]1N2C(=O)NCc1cccc2ccccc12		6.94
CC1=CC(=Cc2sc3ccccc3[n+]2C)C=C(C)O1	5.01 µM (active)	
O=c1c2ccccc2nc(/C=C/c2ccc(F)cc2)n1-c1ccccc1O	22.4 µM (active)	
